A number with no mark means an inactive call. Records with an inconclusive call do not appear. The source made the active and inactive calls. Unless noted, calls come from the whole dose curve; as a rule, active = well fitted curve in the direction sought with a large enough effect in the repeat runs; inconclusive = weak or mixed curves; inactive = no such curve, though single readings can be large; an effect the other way counts as inactive or inconclusive.

Test [1] in a line: qHTS assay to identify small molecule agonists of H2AX (AID 1224845; active = well fitted activation curve with a large enough effect in the signal ratio in the repeat runs, not every such curve was filed as active; the % refers to the signal ratio). In outline: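 Wild-type CHO-K1 cells, plated overnight, exposed 3hr at 37C to 15 concentrations (0.76% DMSO final). Lysed, then HTRF anti-pH2AX (S139) cryptate and anti-H2AX-d2 antibodies, 24 hr room temperature; 665/620 nm emission read.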
On the technique in general: Quantitative high-throughput screening tests each substance at several concentrations.

The nature of test [2]: qHTS assay to identify small molecule agonists of the hypoxia (HIF-1) signaling pathway (AID 1224846; active = well fitted activation curve with a large enough effect in the signal ratio in the repeat runs, not every such curve was filed as active; the % refers to the signal ratio). The essentials:
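Reporter induction in HRE-bla ME-180 cells is taken as agonism: cells sit 5 hrs after plating, receive compounds or DMSO only, incubate 17 hrs at 37C under 5% CO2, and are loaded with CCF4-AM for beta-lactamase FRET measurement.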

Test [3] in a line: qHTS RealTime-Glo MT Cell Viability Assay in HepG2 cells - 24 hour (AID 1224867). Note: nearly all actives have a fitted effect of over 50% in size. In outline: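 Cell number in HepG2 cultures estimated from NanoLuc luminescence generated by metabolic reduction of a prosubstrate by living cells. The homogeneous, nonlytic format allowed repeated reads at 0, 8, 16, 24, 32 and 40 h of compound exposure.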
The nature of test [4]: qHTS RealTime-Glo MT Cell Viability Assay in HEK293 cells - 32 hour (AID 1224868). Note: nearly all actives have a fitted effect of over 50% in size. Note: potency is the fitted concentration of half-maximal effect. In outline: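 Homogeneous bioluminescent viability format in HEK293 cells (600 cells/well). Following 5 h at 37 C/5% CO2, 23 nL compound was pintooled; the signal was measured repeatedly during 40 h incubation.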
Test [5] is described as follows: A CellTox Green Cytotoxicity Assay to monitor cytotoxicity in HEK293 cells - 0 hour (AID 1224869). Note: nearly all actives have a fitted effect of over 50% in size. In outline:
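Tox21 screen in HEK293: membrane-impermeant cyanine dye fluoresces on binding dead-cell DNA; compound pinned 5 h post-seeding, plates held at 37 C, signal read repeatedly through 40 h.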

Test [6] is described as follows: qHTS RealTime-Glo MT Cell Viability Assay in HepG2 cells - 40 hour (AID 1224870). Note: nearly all actives have a fitted effect of over 50% in size. In outline: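 HepG2 cells (600/well) mixed with RealTime-Glo MT reagent, settled 5 h at 37 C/5% CO2 before compound addition. Nonlytic NanoLuc luminescence from viable-cell prosubstrate reduction read repeatedly during 40 h treatment at 37 C.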
A short description of test [7]: qHTS assay to identify small molecule agonists of H2AX - cell viability counter screen (AID 1224847; calls by dose curve; note: top concentration of the series differs between compounds; nearly all actives have a fitted effect of over 30% in size). In outline:
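Cells plated first: CHO-K1, 1000 per well in 10% FBS medium, incubated overnight at 37C. Then 15-point compound titration added (final DMSO 0.76%) for 3 hr. Finally CellTiter-Glo added and luminescence read.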

The nature of test [8]: qHTS assay to identify small molecule antagonists of the estrogen related receptor (ERR) signaling pathway from Tox21 library (AID 1224848). Note: nearly all actives have a fitted effect of over 50% in size. Note: potency is the fitted concentration of half-maximal effect. The essentials:
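Compounds dissolved in DMSO are pin-transferred onto ERR reporter cells (2,000 per well) that have settled for 6 h at 37 C. Plates then incubate 18 h at 37 C before ONE-Glo luciferase reagent and a luminescence read 30 min later.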

The nature of test [9]: qHTS assay to identify small molecule agonists of the estrogen related receptor (ERR) signaling pathway from Tox21 library (AID 1224849; calls by dose curve; note: nearly all actives have a fitted effect of over 15% in size). As to conditions: ERR reporter cell line, ONE-Glo luciferase, 18 h; at 92.4 µM (top of the series) unless noted. In outline:
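Tox21 compounds tested for ERR agonism in an NTP reporter cell line: 18 h treatment at 37 C, then ONE-Glo luminescence.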
% is set by controls: 0 for no effect and ±100 for the full control effect.

As to `O=C(OCCc1ccccc1)c1ccccc1`, the Potency result in test [1], in test [2], in test [3], in test [4], in test [5] and in [6] was “inactive” throughout.

As to `CC(=O)c1ccc2c(c1)N(CCCN1CCC(CCO)CC1)c1ccccc1S2`, the Potency result in test [7], in test [3], in [5] and in test [6] was “inactive” each time. Moreover, the Potency in test [4] was 21.3 µM (active).

Turning to `C[C@H]1C[C@H]2[C@@H]3CCC4=CC(=O)C=C[C@]4(C)[C@@]3(Cl)[C@@H](O)C[C@]2(C)[C@@]1(O)C(=O)CO`, the Potency entry in [1], in test [3], in [4], in test [5] and in test [6] was “inactive” throughout. For the same molecule, the Potency in [8] was 26.6 µM (active). Moreover, the activity change, positive = activation in test [9] was -28.8% [at 42.5 µM].

Turning to `O=S(c1cc(Cl)cc(Cl)c1O)c1cc(Cl)cc(Cl)c1O`, the Potency entry in test [1], in test [3], in [4], in test [5] and in [6] was “inactive” each time. For the same molecule, the activity change, positive = activation in [9] was -6.01% [at 42.5 µM].

Consider `C=CC(=O)OCCOCCOC(=O)C=C`, for which the Potency result in test [8] and in test [5] was “inactive” throughout. In addition, the activity change, positive = activation in [9] was -74.8% (active). Besides, the Potency in test [4] was 34.8 µM (active).

In the case of `CCC(=O)O[C@]1(C(=O)CCl)[C@@H](C)C[C@H]2[C@@H]3CCC4=CC(=O)C=C[C@]4(C)[C@@]3(F)[C@@H](O)C[C@@]21C`, the Potency result in test [7], in [5] and in test [6] was “inactive” each time. Also, in test [9], the activity change, positive = activation is -18.7% [at 42.5 µM].

The values are drawn from PubChem BioAssay (Tox21).
